# Measurements as given in the supplement of paper PMC12669032.
# Unmarked numbers belong to inactive results.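 Rule for the calls: active = AUC reduced over 20% with Padj below 0.05 in at least 2 of 3 replicates; inactive = otherwise.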
# How the values were obtained:
# Experiment in all cases: growth AUC relative to DMSO control (median of replicates) (fraction); higher = more growth (less inhibition), active = hit call of the paper
# Conditions in all cases: 20 µM; 24 h
# Coprococcus comes = test system: Coprococcus comes
# In short: (§1)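 OD600 was recorded every hour for 24 h in anaerobic monocultures of gut bacteria kept at 37 °C in mGAM, seeded at OD600 0.05 and given 20 µM compound in 1% DMSO. The area under each growth curve was scaled to the plate median of solvent-only wells, or to row and column medians for the industrial chemical plate. Before this step, the minimum OD was set to 0. Reported values are medians of three biological replicates run on separate days.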
# Escherichia coli ED1a = test system: Escherichia coli ED1a
# In short: as §1
# Escherichia coli IAI1 = test system: Escherichia coli IAI1
# In short: as §1
# Eubacterium rectale = test system: Eubacterium rectale
# In short: as §1
# [1] = test system: Fusobacterium nucleatum subsp. animalis
# In short: as §1
# Lactobacillus gasseri = test system: Lactobacillus gasseri
# In short: as §1
# Lactobacillus paracasei = test system: Lactobacillus paracasei
# In short: as §1
# Odoribacter splanchnicus = test system: Odoribacter splanchnicus
# In short: as §1
# [2] = test system: Parabacteroides distasonis
# In short: as §1
# Parabacteroides merdae = test system: Parabacteroides merdae
# In short: as §1
# Roseburia intestinalis = test system: Roseburia intestinalis
# In short: as §1
# Streptococcus salivarius = test system: Streptococcus salivarius
# In short: as §1
SMILES,growth AUC (Coprococcus comes),growth AUC (Escherichia coli ED1a),growth AUC (Escherichia coli IAI1),growth AUC (Eubacterium rectale),growth AUC [1],growth AUC (Lactobacillus gasseri),growth AUC (Lactobacillus paracasei),growth AUC (Odoribacter splanchnicus),growth AUC [2],growth AUC (Parabacteroides merdae),growth AUC (Roseburia intestinalis),growth AUC (Streptococcus salivarius)
CCNc1nc(Cl)nc(NCC)n1,1.01,1.05,1.03,0.961,0.977,1.09,1,0.998,1.01,1.01,0.968,1.03
CON(C)C(=O)Nc1ccc(Cl)cc1,1.02,1.01,1,0.999,0.96,1.04,0.97,0.998,1.02,1.02,1.02,1.04
CCNc1nc(NC(C)(C)C)nc(SC)n1,0.969,0.987,0.986,0.956,1.06,1.1,1.08,0.876,0.936,0.947,1.07,0.984
CCCCN(CC)C(=O)SCCC,1.03,1.01,1.01,0.982,1.07,0.972,1.02,0.981,1.01,1.02,1.03,0.996
CNc1cnn(-c2cccc(C(F)(F)F)c2)c(=O)c1Cl,0.978,0.99,0.981,0.995,0.946,0.975,0.943,0.992,1.01,0.989,1.03,0.976
COP(=S)(OC)SCN1C(=O)c2ccccc2C1=O,1,1,0.991,0.967,0.947,1.11,0.986,0.968,0.982,0.988,0.901,0.979
O=c1[nH]c2c(c(=O)n1C1CCCCC1)CCC2,0.945,0.99,0.987,0.899,0.834,0.923,1.02,0.98,0.999,0.973,0.982,0.998
O=C(NC(=O)c1c(F)cccc1F)Nc1ccc(Cl)c(Oc2ncc(C(F)(F)F)cc2Cl)c1,0.98,0.999,1.01,0.951,1.1,1.16,0.815,1.13,1.02,0.991,1,1.02
CC1CNC(=S)N1 (stereo not given),1.03,1.01,1.06,1.06,1.05,0.989,1.06,1.02,0.983,1.02,1.02,1
COCc1cnc(C2=NC(C)(C(C)C)C(=O)N2)c(C(=O)O)c1 (stereo not given),0.971,1,0.982,1.09,1.05,0.91,0.934,1.05,1.03,0.987,0.978,0.977
O=C(NC(=O)c1ccccc1Cl)Nc1ccc(OC(F)(F)F)cc1,0.949,0.97,0.952,1.04,0.728,0.856,0.892,1.04,0.965,0.971,0.918,0.951
Cc1nc(N(C)C)nc(OC(=O)N(C)C)c1C,1.01,0.998,0.992,0.98,1,1.1,0.978,1.01,1.03,1.04,0.988,1
COC(=O)/C(C)=C/OP(=S)(OC)OC,0.989,0.987,0.97,0.95,1.01,1.06,1.07,0.95,1.03,0.999,0.981,1.01
Oc1ccc(Cl)cc1,0.989,0.967,0.951,0.921,0.941,0.968,1,1.01,1.05,0.988,0.972,0.984
O=C(O)COc1ccccc1,0.999,0.981,1,1,1.01,1.03,0.753,1.03,1,0.959,0.995,0.994
O=[N+]([O-])C(Br)(CO)CO,0.925,1,0.987,0.949,1,0.958,0.999,1,1.03,0.998,0.964,0.967
CCOP(=S)(OCC)SCSC(C)(C)C,0.996,1,1.01,1.22,0.902,0.909,1.03,1.06,0.955,1,0.951,0.996
O=C(NC(=O)c1c(F)cccc1F)Nc1ccc(Oc2ccc(C(F)(F)F)cc2Cl)cc1F,1,1.03,1.03,0.994,0.951,1.21,0.974,0.978,0.988,1,1.1,0.985
CCNc1nc(NC(C)C(C)C)nc(SC)n1 (stereo not given),0.977,0.979,0.991,0.89,0.997,1.06,0.81,0.954,1.04,0.992,1.04,0.97
Nc1c(Cl)c(Cl)c(Cl)c(Cl)c1Cl,0.958,0.986,0.95,1.01,0.983,0.972,0.869,0.993,1.04,0.971,0.986,0.983
CCOP(=S)(OCC)SCSCC,0.985,0.987,0.956,1.17,0.99,0.97,0.952,0.984,0.921,0.947,0.962,1.02
O=C(O)COc1ccc(Cl)cc1Cl,1.02,1.01,0.991,0.943,0.947,1.08,1.05,0.958,0.988,0.982,1.03,0.989
CCOP(=S)(OCC)SCn1c(=O)oc2cc(Cl)ccc21,1,0.981,0.974,1,0.93,0.918,0.994,0.979,0.892,0.955,0.932,0.98
CC(C)(O)C(Cl)(Cl)Cl.CC(C)(O)C(Cl)(Cl)Cl.O,1.04,1.01,1.02,0.942,1.1,1.06,1.02,0.967,1.05,0.987,1.01,1.05
CCC1(C(=O)NC(C)c2ccc(Cl)cc2)C(C)C1(Cl)Cl (stereo not given),0.97,0.964,1,1,0.886,0.871,0.955,0.851,0.641 (active),0.91,0.888,0.97
